From PubChem BioAssay (Tox21)
Several values for one entry are separate records, joined by “and”; a condition that tells them apart may be missing. Identical values can stand only once. Results filed as inconclusive are left out. Some compounds were tested as several samples or in several runs, with calls that do not always agree. Activity calls are given as the source filed them. Unless noted, the call rests on the fitted dose curve; in most records, active means well fitted curve in the direction sought with a large enough effect in the repeat runs; inconclusive means weak or mixed curves; inactive means no such curve, though single readings can be large; an effect the other way counts as inactive or inconclusive.

What was measured:
[1] = qHTS assay to identify aromatase inhibitors - cell viability counter screen (AID 743084); conditions: MCF-7 aro ERE viability, CellTiter-Fluor, 24 h; series mostly up to 70.3 µM;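 further: cells stimulated with testosterone during compound exposure; nearly all actives have a fitted effect of over 55% in size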; further: potency means the concentration at half of the fitted maximal effect
[2] = target: Aryl hydrocarbon receptor (Homo sapiens) (UniProt P35869); assay: qHTS assay to identify small molecule that activate the aryl hydrocarbon receptor (AhR) signaling pathway (AID 743085); conditions: HepG2 AhR-luc (HG2L7.5c1), luciferase, 24 h; series mostly up to 70.3 µM; further: nearly all actives have a fitted effect of over 15% in size; further: potency means the concentration at half of the fitted maximal effect;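 on activation: HG2L7.5c1 human HepG2 liver cells with stably integrated DRE-driven firefly reporter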
In short: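 A multiplexed format paired cell viability (CellTiter-Fluor fluorescence) with AhR-dependent luciferase output (ONE-Glo luminescence) in the same wells of HepG2 DRE-luc cells after 24 h compound exposure at 37C.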

[3] = qHTS assay to identify small molecule that activate the aryl hydrocarbon receptor (AhR) signaling pathway - cell viability counter screen (AID 743086); conditions: HepG2-AhR-luc viability, CellTiter-Fluor, 24 h; series mostly up to 70.3 µM; further: nearly all actives have a fitted effect of over 45% in size; further: potency means the concentration at half of the fitted maximal effect
In short: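 HepG2-AhR-luc (HG2L7.5c1) cells, 4000/well, treated 24 h at 37 C with compound; viability measured as CellTiter-Fluor fluorescence after 30 min in the same wells as the luciferase read.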

[4] = target: Peroxisome proliferator-activated receptor gamma (Homo sapiens) (UniProt P37231); assay: qHTS assay to identify small molecule agonists of the peroxisome proliferator-activated receptor gamma (PPARg) signaling pathway (AID 743094; active means well fitted activation curve with a large enough effect in the signal ratio in the repeat runs, not every such curve was filed as active; the % refers to the signal ratio; further: potency means the concentration at half of the fitted maximal effect); conditions: HEK293H PPARg-UAS-bla, beta-lactamase FRET ratio, 17 h; series mostly up to 57 µM
In short: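 Following 5 h plating at 37C, PPARg-bla HEK293H cells receive compound or DMSO for 17 h; fluorescence intensity is recorded after LiveBLAzer B/G loading for 1 h at room temperature.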

[5] = qHTS assay to identify small molecule antagonists of the peroxisome proliferator-activated receptor gamma (PPARg) signaling pathway - cell viability counter screen (AID 743194); conditions: PPARg-bla HEK293H viability, CellTiter-Glo luminescence, 17 h, co-treated with 50 nM rosiglitazone; series mostly up to 62.6 µM; further: nearly all actives have a fitted effect of over 55% in size
In short: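 Cytotoxicity counter screen in PPARg-bla HEK293H cells, same wells as reporter assay. Compounds plus 50 nM rosiglitazone (final) for 17 h at 37 C, then viability read by CellTiter-Glo luminescence.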

[6] = qHTS assay for small molecule agonists of the antioxidant response element (ARE) signaling pathway - cell viability counter screen (AID 743203; calls by dose curve; further: nearly all actives have a fitted effect of over 55% in size); conditions: ARE-bla HepG2 viability, CellTiter-Glo luminescence, 16 h; series mostly up to 73.3 µM
In short: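 Compounds in DMSO were pinned onto ARE-bla HepG2 cells plated 5 hrs earlier at 2,000 cells/well. Sixteen hours later at 37C/5% CO2, CellTiter-Glo was added and luminescence measured after 30 min at room temperature.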

[7] = qHTS assay to identify small molecule agonists of the peroxisome proliferator-activated receptor delta (PPARd) signaling pathway - cell viability counter screen (AID 743211); conditions: PPARd-bla HEK293H viability, CellTiter-Glo luminescence, 17 h; series mostly up to 62.6 µM; further: nearly all actives have a fitted effect of over 55% in size
In short: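 Tox21 library compounds, delivered in DMSO, were incubated 17 h with PPARd-bla HEK293H cells; cytotoxicity was taken from CellTiter-Glo luminescence read 30 min after reagent addition.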

[8] = qHTS assay to identify small molecule antagonists of the peroxisome proliferator-activated receptor delta (PPARd) signaling pathway - cell viability counter screen (AID 743213); conditions: PPARd-bla HEK293H viability, CellTiter-Glo luminescence, 17 h; series mostly up to 62 µM; further: nearly all actives have a fitted effect of over 50% in size
In short: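 In this counter screen, HEK293H cells carrying a UAS-beta-lactamase reporter are co-treated with test compounds and 300 nM L165041 (final) for 17 h at 37 C; cell viability is quantified by CellTiter-Glo luminescence.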

[9] = target: Peroxisome proliferator-activated receptor delta (Homo sapiens) (UniProt Q03181); assay: qHTS assay to identify small molecule antagonists of the peroxisome proliferator-activated receptor delta (PPARd) signaling pathway (AID 743215; active means well fitted inhibition curve with a large enough effect in the signal ratio in the repeat runs, not every such curve was filed as active; the % refers to the signal ratio;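 further: cells stimulated with agonist L165041 at 300 nM final during compound exposure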); conditions: HEK293H PPARd-UAS-bla, beta-lactamase FRET ratio, antagonist, 17 h; series mostly up to 62 µM
In short: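 With L165041 present at 300 nM final, compounds were incubated 17 h at 37 C on PPARd UAS-bla HEK293H cells. A FRET-based beta-lactamase substrate was then applied for 2 h at room temperature and fluorescence intensity recorded.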

[10] = qHTS assay to identify small molecule agonists of the farnesoid-X-receptor (FXR) signaling pathway - cell viability counter screen (AID 743218); conditions: FXR-bla HEK293T viability, CellTiter-Glo luminescence, 16 h; series mostly up to 62.6 µM; further: nearly all actives have a fitted effect of over 45% in size
In short: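 After 16 h at 37 C with test compounds, FXR-bla HEK 293T cells were given LiveBLAzer B/G substrate for 2 h at RT and then CellTiter-Glo; luminescence was taken after 30 min.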

[11] = qHTS assay to identify small molecule antagonists of the farnesoid-X-receptor (FXR) signaling pathway - cell viability counter screen (AID 743221; active means well fitted cell-killing curve with a large enough effect in the repeat runs, not every such curve was filed as active; further: nearly all actives have a fitted effect of over 50% in size); conditions: FXR-bla HEK293T viability, CellTiter-Glo luminescence, 16 h; series mostly up to 62.6 µM
In short: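 Cytotoxicity is taken from ATP luminescence (CellTiter-Glo, 30 min, room temperature) in FXR-bla HEK 293T cells previously incubated 16 h at 37 C with compound and chenodeoxycholic acid at 50 uM final.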

[12] = target: Vitamin D3 receptor (Homo sapiens) (UniProt P11473); assay: qHTS assay to identify small molecule agonists of the vitamin D receptor (VDR) signaling pathway (AID 743222; calls by dose curve); conditions: HEK293T VDR-UAS-bla, beta-lactamase FRET ratio, 16 h; series mostly up to 63.5 µM
In short: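 VDR-bla cells were seeded, left 4 h, treated with compounds in DMSO for 16 h, incubated 2 h at RT with B/G FRET substrate, and read for fluorescence.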

[13] = target: Vitamin D3 receptor (Homo sapiens) (UniProt P11473); assay: qHTS assay to identify small molecule antagonists of the vitamin D receptor (VDR) signaling pathway (AID 743223; active means well fitted inhibition curve with a large enough effect in the signal ratio in the repeat runs, not every such curve was filed as active; the % refers to the signal ratio); conditions: VDR-UAS-bla HEK293T, beta-lactamase FRET ratio, 16 h; series mostly up to 61 µM
In short: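 Quantitative HTS in VDR-bla reporter cells stimulated with 1alpha,25-dihydroxyvitamin D3, 3 nM final. Compound exposure 16 h, 37C, 5% CO2. Read-out: beta-lactamase FRET substrate fluorescence, 2 h RT.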

[14] = qHTS assay for small molecule agonists of the antioxidant response element (ARE) signaling pathway (AID 743202; active means well fitted activation curve with a large enough effect in the signal ratio in the repeat runs, not every such curve was filed as active; the % refers to the signal ratio; further: potency means the concentration at half of the fitted maximal effect); conditions: HepG2 ARE-bla reporter, beta-lactamase FRET, 16 h; series mostly up to 73.3 µM
In short: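 ARE-bla HepG2 cells (beta-lactamase reporter under the antioxidant response element), plated 5 hours, then exposed to compounds 16 hours at 37 C. LiveBLAzer B/G FRET substrate added for 2 hours at room temperature; fluorescence intensity read.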

[15] = qHTS assay for small molecule activators of the heat shock response signaling pathway - cell viability counter screen (AID 743209); conditions: HSE-bla HeLa viability, CellTiter-Glo luminescence, 5 h; series mostly up to 62.6 µM; further: nearly all actives have a fitted effect of over 50% in size
In short: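 Counter screen for cytotoxicity in HeLa HSE-bla reporter cells. Treatment was 5 h at 37 C; viability was detected by luminescent ATP assay (CellTiter-Glo) in the same wells as the beta-lactamase read.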

[16] = qHTS assay for small molecule activators of the heat shock response signaling pathway (AID 743210; active means well fitted activation curve with a large enough effect in the signal ratio in the repeat runs, with a control signal flat, not every such curve was filed as active; the % refers to the signal ratio); conditions: HeLa HSE-bla reporter, beta-lactamase ratio, 5 h; series mostly up to 62.6 µM
In short: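 HSE-bla HeLa cells (beta-lactamase reporter under heat shock response elements), plated overnight, then exposed to compounds 5 h at 37 C; LiveBLAzer B/G FRET substrate added, 2.5 h at room temperature, fluorescence intensity read.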

[17] = target: Peroxisome proliferator-activated receptor delta (Homo sapiens) (UniProt Q03181); assay: qHTS assay to identify small molecule agonists of the peroxisome proliferator-activated receptor delta (PPARd) signaling pathway (AID 743212; calls by dose curve); conditions: HEK293H PPARd-UAS-bla, beta-lactamase FRET ratio, 17 h; series mostly up to 62.6 µM
In short: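 GeneBLAzer UAS-bla HEK293H cells carrying a PPARδ construct were exposed to compounds at 37 °C. Beta-lactamase activity was read by FRET fluorescence after 2 h at room temperature with LiveBLAzer B/G substrate.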

[18] = target: Bile acid receptor (Homo sapiens) (UniProt Q96RI1); assay: qHTS assay to identify small molecule antagonists of the farnesoid-X-receptor (FXR) signaling pathway (AID 743217; active means well fitted inhibition curve with a large enough effect in the signal ratio in the repeat runs, not every such curve was filed as active; the % refers to the signal ratio); conditions: HEK293T FXR-UAS-bla, beta-lactamase ratio, CDCA-stimulated, 16 h; series mostly up to 62.6 µM
In short: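 In this cell-based antagonist screen, inhibition of CDCA-driven (50 uM final) UAS-beta-lactamase expression in HEK 293T cells was measured by FRET fluorescence following 16 h compound exposure at 37 °C.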

[19] = target: Bile acid receptor (Homo sapiens) (UniProt Q96RI1); assay: qHTS assay to identify small molecule agonists of the farnesoid-X-receptor (FXR) signaling pathway (AID 743220; active means well fitted activation curve with a large enough effect in the signal ratio in the repeat runs, not every such curve was filed as active; the % refers to the signal ratio); conditions: HEK293T FXR-UAS-bla, beta-lactamase FRET ratio, 16 h; series mostly up to 62.6 µM
In short: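 Beta-lactamase reporter under UAS control in GeneBLAzer FXR HEK 293T cells (5000/well) measured with LiveBLAzer FRET substrate after 2 h at room temperature. Compound exposure lasted 16 h at 37C.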

[20] = target: Peroxisome proliferator-activated receptor gamma (Homo sapiens) (UniProt P37231); assay: qHTS assay to identify small molecule antagonists of the peroxisome proliferator-activated receptor gamma (PPARg) signaling pathway (AID 743191; calls by dose curve; further: nearly all actives have a fitted effect of over 30% in size); conditions: HEK293H PPARg-UAS-bla, beta-lactamase ratio, antagonist, 17 h; series mostly up to 62.6 µM
In short: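 GeneBLAzer PPARg UAS-bla HEK293H cells, 5 h post-plating, exposed to compounds 17 h at 37C. LiveBLAzer B/G FRET substrate added for 1 h at room temperature; beta-lactamase reporter read by fluorescence intensity.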

Measured: Potency

Sequence of Bile acid receptor (Homo sapiens) (Q96RI1 whole entry, looked up): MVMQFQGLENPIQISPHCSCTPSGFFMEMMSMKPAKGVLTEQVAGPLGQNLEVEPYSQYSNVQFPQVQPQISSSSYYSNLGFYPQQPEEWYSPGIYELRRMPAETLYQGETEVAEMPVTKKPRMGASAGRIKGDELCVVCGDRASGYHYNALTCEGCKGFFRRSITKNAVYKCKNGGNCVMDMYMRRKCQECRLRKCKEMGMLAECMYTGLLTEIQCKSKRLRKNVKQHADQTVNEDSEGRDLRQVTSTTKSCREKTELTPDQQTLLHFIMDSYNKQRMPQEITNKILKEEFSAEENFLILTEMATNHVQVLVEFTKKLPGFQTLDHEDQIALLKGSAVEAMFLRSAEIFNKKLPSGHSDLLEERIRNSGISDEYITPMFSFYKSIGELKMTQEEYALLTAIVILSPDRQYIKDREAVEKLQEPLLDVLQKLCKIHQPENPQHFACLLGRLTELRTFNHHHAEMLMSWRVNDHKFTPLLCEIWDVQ
Sequence of Peroxisome proliferator-activated receptor delta (Homo sapiens) (Q03181 whole entry, looked up): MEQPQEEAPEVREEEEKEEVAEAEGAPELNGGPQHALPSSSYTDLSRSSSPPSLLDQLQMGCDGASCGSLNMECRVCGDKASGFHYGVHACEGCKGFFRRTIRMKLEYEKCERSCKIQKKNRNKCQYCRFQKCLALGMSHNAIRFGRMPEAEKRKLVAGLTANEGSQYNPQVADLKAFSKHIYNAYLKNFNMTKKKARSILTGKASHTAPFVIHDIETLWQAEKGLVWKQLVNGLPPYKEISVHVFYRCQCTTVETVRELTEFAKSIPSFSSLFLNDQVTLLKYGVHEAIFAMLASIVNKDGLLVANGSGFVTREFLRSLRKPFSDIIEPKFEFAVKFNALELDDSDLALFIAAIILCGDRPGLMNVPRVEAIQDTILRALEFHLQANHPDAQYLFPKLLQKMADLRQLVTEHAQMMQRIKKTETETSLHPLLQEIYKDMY
Sequence of Aryl hydrocarbon receptor (Homo sapiens) (P35869 whole entry, looked up): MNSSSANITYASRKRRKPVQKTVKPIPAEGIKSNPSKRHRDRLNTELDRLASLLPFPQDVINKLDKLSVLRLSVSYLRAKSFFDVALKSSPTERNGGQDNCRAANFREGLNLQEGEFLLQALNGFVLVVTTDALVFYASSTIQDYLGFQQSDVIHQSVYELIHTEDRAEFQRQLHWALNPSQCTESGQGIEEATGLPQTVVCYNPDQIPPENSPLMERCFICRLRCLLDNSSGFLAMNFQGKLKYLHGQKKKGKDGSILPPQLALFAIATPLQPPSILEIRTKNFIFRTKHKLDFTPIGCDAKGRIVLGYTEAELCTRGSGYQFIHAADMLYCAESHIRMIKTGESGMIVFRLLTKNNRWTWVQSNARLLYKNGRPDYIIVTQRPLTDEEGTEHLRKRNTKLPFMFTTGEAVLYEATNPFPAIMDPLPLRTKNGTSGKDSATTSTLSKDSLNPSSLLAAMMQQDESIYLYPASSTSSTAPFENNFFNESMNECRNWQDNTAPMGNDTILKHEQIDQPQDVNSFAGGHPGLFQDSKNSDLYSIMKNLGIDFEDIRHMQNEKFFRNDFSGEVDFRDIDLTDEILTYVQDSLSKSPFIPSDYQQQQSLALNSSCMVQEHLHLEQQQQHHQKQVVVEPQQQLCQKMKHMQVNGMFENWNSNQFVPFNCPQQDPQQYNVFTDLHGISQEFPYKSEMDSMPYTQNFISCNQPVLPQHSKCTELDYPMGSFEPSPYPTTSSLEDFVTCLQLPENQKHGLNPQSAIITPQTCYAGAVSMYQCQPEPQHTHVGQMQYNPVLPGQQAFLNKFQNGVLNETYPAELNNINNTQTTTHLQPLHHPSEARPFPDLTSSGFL
Sequence of Vitamin D3 receptor (Homo sapiens) (P11473 whole entry, looked up): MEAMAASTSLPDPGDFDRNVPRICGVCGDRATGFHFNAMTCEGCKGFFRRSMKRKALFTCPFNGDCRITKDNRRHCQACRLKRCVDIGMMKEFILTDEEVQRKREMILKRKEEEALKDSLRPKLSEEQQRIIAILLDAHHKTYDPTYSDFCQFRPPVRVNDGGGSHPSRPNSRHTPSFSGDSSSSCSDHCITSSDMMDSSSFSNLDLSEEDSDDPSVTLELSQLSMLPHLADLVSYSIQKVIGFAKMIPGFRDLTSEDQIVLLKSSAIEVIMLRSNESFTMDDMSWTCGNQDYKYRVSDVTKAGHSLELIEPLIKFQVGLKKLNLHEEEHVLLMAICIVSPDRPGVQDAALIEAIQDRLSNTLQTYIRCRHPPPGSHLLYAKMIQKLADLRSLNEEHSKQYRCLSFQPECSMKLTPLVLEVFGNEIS
Sequence of Peroxisome proliferator-activated receptor gamma (Homo sapiens) (P37231 whole entry, looked up): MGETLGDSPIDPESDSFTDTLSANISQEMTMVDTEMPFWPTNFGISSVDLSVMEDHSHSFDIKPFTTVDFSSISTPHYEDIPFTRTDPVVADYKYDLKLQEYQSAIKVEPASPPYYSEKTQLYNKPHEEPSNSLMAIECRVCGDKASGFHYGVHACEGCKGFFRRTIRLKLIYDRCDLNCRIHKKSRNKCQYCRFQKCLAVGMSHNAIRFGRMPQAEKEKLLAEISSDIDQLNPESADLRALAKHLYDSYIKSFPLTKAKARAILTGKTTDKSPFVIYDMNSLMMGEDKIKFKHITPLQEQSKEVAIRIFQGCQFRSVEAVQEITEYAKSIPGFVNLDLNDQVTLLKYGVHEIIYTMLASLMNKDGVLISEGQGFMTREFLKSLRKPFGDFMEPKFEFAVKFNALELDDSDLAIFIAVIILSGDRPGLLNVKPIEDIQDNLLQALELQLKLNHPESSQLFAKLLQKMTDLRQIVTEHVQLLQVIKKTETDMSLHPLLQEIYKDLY

CC1=C(/C=C/C(C)=C/C=C/C(C)=C/C(=O)O)C(C)(C)CCC1
inactive: [1] | [2] | [3] | [5] | [6] | [7] | [8] | [9] | [10] | [11] | [12] | [13]
active: [4] 0.535 µM

NC(=O)NO
inactive: [1] | [2] | [3] | [5] | [14] | [6] | [15] | [16] | [7] | [17] | [8] | [9] | [10] | [11] | [12] | [13]

C[C@]12C[C@H](O)[C@H]3[C@@H](CCC4=CC(=O)CC[C@@]43C)[C@@H]1CC[C@@H]2C(=O)CO
inactive: [1] | [2] | [3] | [4] | [5] | [14] | [6] | [15] | [16] | [7] | [17] | [8] | [9] | [18] | [10] | [19] | [11]

CCc1cc(C(N)=S)ccn1
inactive: [3] | [5] | [6] | [15] | [16] | [7] | [8] | [10] | [11] | [12] | [13]

O=C1OC(c2ccc(O)cc2)(c2ccc(O)cc2)c2ccccc21
inactive: [1] | [3] | [4] | [5] | [6] | [15] | [16] | [7] | [8] | [10] | [11] | [12] | [13]

Cc1c(N(C)C)c(=O)n(-c2ccccc2)n1C
inactive: [1] | [2] | [3] | [5] | [14] | [6] | [15] | [16] | [7] | [17] | [8] | [9] | [18] | [10] | [19] | [11] | [12] | [13]

O=C(O)CN(CC(=O)O)CC(=O)O
inactive: [1] | [3] | [4] | [20] | [5] | [6] | [15] | [16] | [7] | [17] | [8] | [9] | [18] | [10] | [19] | [11] | [12] | [13]
55.3 µM (active) and inactive: [14]

COc1ccc(C(=O)c2ccccc2)c(O)c1
inactive: [1] | [3] | [4] | [20] | [5] | [14] | [6] | [15] | [16] | [7] | [17] | [8] | [9] | [18] | [10] | [19] | [11]

CO[C@H]1C=CO[C@@]2(C)Oc3c(C)c(O)c4c(O)c(c(/C=N/N5CCN(C)CC5)c(O)c4c3C2=O)NC(=O)/C(C)=C\C=C[C@H](C)[C@H](O)[C@@H](C)[C@@H](O)[C@@H](C)[C@H](OC(C)=O)[C@@H]1C
inactive: [2] | [4] | [5] | [6] | [15] | [16] | [7] | [17] | [8] | [10] | [11] | [12] | [13]
active: [1] 23.7 µM and 15.4 µM and 15.5 µM | [3] 29.8 µM and 27.4 µM and 15.5 µM

C/C=C/c1ccc(O)c(OC)c1
inactive: [1] | [2] | [3] | [4] | [5] | [6] | [15] | [16] | [7] | [17] | [8] | [10] | [11]

Cc1cccc(Nc2cc(Cl)nc(SCC(=O)O)n2)c1C
inactive: [1] | [2] | [3] | [20] | [5] | [6] | [15] | [16] | [7] | [8] | [10] | [11] | [12] | [13]

C#C[C@]1(O)CC[C@H]2[C@@H]3CCc4cc(O)ccc4[C@H]3CC[C@@]21C
inactive: [2] | [3] | [4] | [5] | [14] | [6] | [15] | [16] | [7] | [17] | [8] | [9] | [10] | [11]
inactive and 48.2 µM (active): [1]

c1ccc2[nH]c(-c3cscn3)nc2c1
inactive: [1] | [3] | [4] | [20] | [5] | [14] | [6] | [15] | [16] | [7] | [17] | [8] | [9] | [18] | [10] | [19] | [11] | [12] | [13]

COc1ccccc1NC(=O)CC(C)=O
active: [2] 47.9 µM and 27.3 µM
inactive: [1] | [3] | [4] | [5] | [14] | [6] | [15] | [16] | [7] | [17] | [8] | [9] | [10] | [11] | [12] | [13]
